The text below walks through data of PubChem BioAssay (NCATS).

Structures are written as SMILES. Records with an inconclusive call do not appear. The source made the active and inactive calls. Calls come from the whole dose curve; as a rule, active = well fitted activation curve with a large enough effect; inconclusive = small, poorly fitted or top-dose-only effect; inactive = no such curve, though single readings can be large or run the other way. Bridge positions count the residues as written; N and C are the ends. Square brackets hold non-standard residues; d marks the D form. Peptide text beside a SMILES is read from it. NMeY = CN[CH](Cc1ccc(O)cc1)C(=O)O
Potency is the fitted concentration of half-maximal effect.

Cellular tumor antigen p53 (Homo sapiens), sequence (P04637 whole entry, looked up): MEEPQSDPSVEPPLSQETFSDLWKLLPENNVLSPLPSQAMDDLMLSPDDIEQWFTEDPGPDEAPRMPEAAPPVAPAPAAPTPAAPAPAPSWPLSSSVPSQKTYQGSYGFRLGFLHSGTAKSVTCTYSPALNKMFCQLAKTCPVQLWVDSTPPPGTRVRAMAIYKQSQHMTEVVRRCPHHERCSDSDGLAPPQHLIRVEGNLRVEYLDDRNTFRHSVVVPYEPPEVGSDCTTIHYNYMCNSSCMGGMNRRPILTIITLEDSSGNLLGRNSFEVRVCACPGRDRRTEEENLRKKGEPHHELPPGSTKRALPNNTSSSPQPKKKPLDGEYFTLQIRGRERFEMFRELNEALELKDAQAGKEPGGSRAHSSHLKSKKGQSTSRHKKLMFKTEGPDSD

This test concerns the target Cellular tumor antigen p53 (Homo sapiens) (UniProt P04637). Description: Primary qHTS for small molecule compounds that upregulate eGFP-tagged delta133p53alpha (in N-terminal) cells. (AID 2060322).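 For activation: series mostly up to about 56 µM; 0% = DMSO vehicle and 100% = reference activator.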 Note: nearly all actives have a fitted effect of over 75% in size. The conditions noted are these: NCI-H358 eGFP-delta133p53alpha fluorescence, 24 h; activation: hits give high values. In short, it runs like this:
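NCI-H358 cells pre-induced 24 h with 10 ng/ml doxycycline to express N-terminal eGFP-delta133p53alpha, then dosed 24 h at 37C without doxycycline; fixed, Hoechst-stained, GFP intensity by laser scanning cytometry, normalized to DMSO (0%) and 57.5 uM 5-azacytidine (100%).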
With `CC(C)=CCC[C@](C)(O[C@@H]1O[C@H](CO[C@@H]2OC[C@@H](O)[C@H](O)[C@H]2O)[C@@H](O)[C@H](O)[C@H]1O)[C@H]1CC[C@]2(C)[C@@H]1[C@H](O)C[C@@H]1[C@@]3(C)CC[C@H](O[C@@H]4O[C@H](CO)[C@@H](O)[C@H](O)[C@H]4O)C(C)(C)[C@@H]3CC[C@]12C`, the activation is 6.33% (inactive). Same read-out and setting: then `CC1(C)CC[C@]2(C(=O)O)[C@H](O)C[C@]3(C)C(=CCC4[C@@]5(C)CC[C@H](O[C@@H]6OC[C@@H](O)[C@H](O)[C@H]6O)[C@@](C)(C(=O)O)C5CC[C@]43C)[C@@H]2C1` (stereo not given in full), with 6.11% (inactive). Turning to `CC[C@H](C)/C=C(C)/C=C/C1=CC2=CC(=O)[C@]3(C)OC(=O)[C@@H](C(C)=O)[C@@H]3C2=CO1`, the Potency was 18.6 µM (active). With `CCc1cc(CC[C@]2(C3CCCC3)CC(O)=C(Cc3nc4nc(C)cc(C)n4n3)C(=O)O2)cc(CC)n1`, the activation is -29.5% (inactive). For the compound `C=C1C(=O)OC2/C=C(\CO)CC/C=C(\C=O)CC(OC(=O)CC(C)C)C12` (stereo not given), the Potency is 14.8 µM (active).

With `CC1=C2CC(=O)C(C)CC/C=C(\C)CC2OC1=O` (stereo not given), the activation was 8.93% (inactive). Still for that read-out and setting: as for `C[C@@H]1O[C@@H](O[C@H]2[C@H](O[C@H]3[C@H](O[C@H]4CC[C@@]5(C)C(CC[C@]6(C)C5CC=C5[C@@H]7CC(C)(C)C[C@@H](O)[C@]7(C)CC[C@]56C)[C@@]4(C)CO)O[C@H](C(=O)O)[C@@H](O)[C@@H]3O)OC[C@H](O)[C@@H]2O)[C@H](O)[C@H](O)[C@H]1O` (stereo not given in full), the figure is 3.82% (inactive); as for `COC1C2=C(COC2=O)C2(C)CCCC(C)(CO)C2C1OC(=O)c1ccccc1` (stereo not given), -16% (inactive). The same measure, in the same setting: as for `CC1CC(=O)C2=C(CCC3(O)C(O)c4c(O)cccc4C(=O)C23O)C1` (stereo not given), the figure is 12.2% (inactive). On the same count and under the same terms, then `C=CC1C(O[C@@H]2O[C@H](CO)[C@@H](O)[C@H](O)[C@H]2O)OC=C(C(=O)OC)C1CC(=O)O` (stereo not given in full), with 23.2% (inactive); and `COc1cc(O)cc(/C=C/c2ccc(O[C@@H]3O[C@H](CO)[C@@H](O)[C@H](O)[C@H]3O)cc2)c1`, with -11.6% (inactive).

Consider `Cc1ccc(Nc2nnc(-c3ccc([N+](=O)[O-])cc3)o2)cc1Cl`, for which the activation was 9.82% (inactive). Same read-out and setting: then `C=C1C(=O)O[C@@H]2C=C(COC(C)=O)CC/C=C(\CO)CC[C@@H]12`, with 3.82% (inactive). Same read-out and setting: as for `C[C@@H](CC[C@@H]1[C@@]2(C)CCCC(C)(C)C2CC[C@@]1(C)O)CC(=O)O` (stereo not given in full), the figure is -12.2% (inactive). Still for that read-out and setting: as for `C=CC(C)(O)CO[C@@H]1O[C@H](CO)[C@@H](O)[C@H](O)[C@H]1O` (stereo not given in full), the figure is -16% (inactive); as for `Cc1ccccc1N1CCN(S(=O)(=O)C[C@]23CC[C@H](C[C@@H]2NC(=O)[C@@H](N)CCS(C)(=O)=O)C3(C)C)CC1`, 3.67% (inactive); as for `CC(=O)O[C@@H]1C[C@H](O)[C@@]23CO[C@H](O)[C@]1(C)C2C[C@@H](O)[C@]1(C)C3C(=O)[C@H](OC(C)=O)[C@@]2(C)[C@H](c3ccoc3)C[C@H]3O[C@]321` (stereo not given in full), -1.79% (inactive). In the case of `COc1cc(-c2ccc(O)cc2)c(OC)c(O)c1C1=CC(=O)OC1CC(=O)O` (stereo not given), the activation is 13.7% (inactive). Still for that read-out and setting: as for `C=C1CC23CC1CCC2C12OC(=O)C(C)(C(O)CC1O)C2C3C(=O)O` (stereo not given), the figure is -7.14% (inactive); as for `C[C@@H]1O[C@@H](OC2C(O[C@H]3[C@H](O[C@H]4CC[C@@]5(C)C(CC[C@]6(C)C5CC=C5C7CC(C)(C)CC(O)[C@]7(C)CC[C@]56C)C4(C)C)O[C@H](C(=O)O)[C@@H](O)[C@@H]3O)OC(CO)C(O)C2O)[C@H](O)[C@H](O)[C@H]1O` (stereo not given in full), -6.11% (inactive). Same read-out and setting: as for `CO[C@H]1O[C@@H]2O[C@]3(C)CC[C@H]4[C@H](C)CC[C@@H]([C@H]1C)[C@@]24OO3`, the figure is 10.3% (inactive). `C=C(C)[C@@H]1CC[C@]2(C(=O)O)CC[C@]3(C(=O)O)[C@H](CCC4[C@@]5(C)CCC(=O)C(C)(C)C5CC[C@]43C)C12` (stereo not given in full): the activation is 33.9% (inactive). Still for that read-out and setting: as for `CC(=O)OCC(=O)[C@@]12O[C@@H]1C[C@H]1[C@@H]3CC=C4C[C@@H](O)CC[C@]4(C)[C@H]3CC[C@@]12C`, the figure is 29% (inactive); as for `CCC[C@@H]1C[C@@H](C(=O)N[C@@H]([C@H]2O[C@H](SC)[C@H](O)[C@@H](O)[C@@H]2O)[C@@H](C)O)N(C)C1`, 7% (inactive). On the same count and under the same terms, then `CC1(C)COC(=O)[C@@H]1O[C@@H]1O[C@H](CO)[C@@H](O)[C@H](O)[C@H]1O`, with -11.6% (inactive); and `C=C(CCO)C(=O)OCC1OCC(OC(=O)C(=C)CCO[C@@H]2O[C@H](COC(=O)C(=C)CCO[C@@H]3O[C@H](CO)[C@@H](O)[C@H](O)[C@H]3O)[C@@H](O)[C@H](O)[C@H]2O)C(O)C1O` (stereo not given in full), with 11.5% (inactive); and `C=CC(C)(C)c1[nH]c2ccccc2c1C[C@@H]1NC(=O)[C@H](Cc2c[nH]c3ccccc23)NC1=O`, with 6.25% (inactive). Consider `COc1cc(O)c2c(c1)C1(OC2=O)C(C)=CC(=O)C1O` (stereo not given), for which the activation was -16% (inactive).

For `CCC(C)C1NC(=O)C2CCCN2C(=O)C(NC(C)=O)C(C)OC(=O)C(Cc2ccc(OC)cc2)N(C)C(=O)C2CCCN2C(=O)C(C(C)C)NC1=O` (stereo not given) (Ac-TPIVP[NMeY](Me); ester 1-C; configuration not given here), the activation was 15.3% (inactive). On the same count and under the same terms, then `CC(=O)OC12CC(C)C(OC(=O)c3ccccc3)C1/C=C(/C)C(OC(=O)c1ccccc1)CC(=O)C(C)(C)/C=C/C(C)C2=O` (stereo not given), with -7.14% (inactive); and `CC(C)C1=CC2C(CC[C@]2(C)O)[C@](C)(O)CC1` (stereo not given in full), with -6.25% (inactive); and `COc1cc(C)c(C(=O)OC2C(C)OC(OC3CCC(C)C4C3C=C(C)C3/C(C)=C\CC/C(C)=C/C5(C)C=C(C(=O)O)C(C)CC56OC(=O)/C(=C(\O)C34C)C6=O)C(O)C2O)c(OC)c1` (stereo not given), with 10.7% (inactive). For `CC1CC(=O)C2C(O)(C1)CC(O)C13OC1c1c(O)cccc1C(=O)C23O` (stereo not given), the activation was -1.53% (inactive). In the case of `COc1cc2ncnc(Nc3cccc(I)c3)c2cc1OC`, the Potency is 12 µM (active). On to `C=C(C)C1Cc2c(ccc3c2OCC(c2ccc(O)cc2O)C3)O1` (stereo not given), for which the activation was 32.1% (inactive).

On to `CC(C)C(C)C(O)C1CC23CC(=O)C4(O)C(=C2CCC3C1C)C=CC1(O)CC(O)CCC14C` (stereo not given), for which the activation was 15.3% (inactive). On the same count and under the same terms, as for `COc1cc(C(CO)CO[C@@H]2O[C@H](CO)[C@@H](O)[C@H](O)[C@H]2O)ccc1O` (stereo not given in full), the figure is -11.5% (inactive); as for `COc1cc(/C=C/C(=O)OC2CC(OC(C)=O)C(OC(C)=O)C3C2CCC2C(=O)OC(c4ccoc4)CC23C)ccc1O[C@@H]1O[C@H](CO)[C@@H](O)[C@H](O)[C@H]1O` (stereo not given in full), -16% (inactive). Same read-out and setting: as for `C/C(=C\CCC(C)(O)c1ccc(C)cc1)C(=O)O` (stereo not given), the figure is -12.2% (inactive); as for `N#Cc1cccc(C(=O)Nc2cc(-c3ccccc3)nn2-c2ccccc2)c1`, -0.893% (inactive).
